ALOX12 inh – ALOX12 (human) lipoxygenase inhibition | P18054 | purified 12hLO, xylenol orange hydroperoxide absorbance | Potency, µM (doses to about 108 µM), inactives show top-dose activity change, negative = inhibition, most hits filed as inhibitors | hit rate 1.1% among 580,000; note: potency is the fitted concentration of half-maximal effect; % is set by controls: 0 for no effect and ±100 for the full control effect
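Purified human 12hLO at 150 nM in 25 mM Hepes, 0.01% Triton X-100, pH 7.0, preincubated 15 min at room temperature with compound. Reaction started with 40 uM arachidonic acid, 30 min at room temperature. Hydroperoxide measured by Fe-xylenol orange, 573/405 nm absorbance ratio.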
ERG Ets-DNA blk – ERG Ets/DNA interaction inhibition. AID 624246. fluorescence polarization, His-ERG Ets domain / labelled DNA. hit rate 0.028% among 370,000. P11308. Potency, µM (titrated, usually from 76.9 µM), for the others: at the highest dose FP activity, negative = inhibition, most hits filed as inhibitors; active = well fitted inhibition curve with a large enough effect in the polarisation, with a control signal flat; inconclusive = small, poorly fitted or top-dose-only effect, or effect the other way, or a change in a side signal; inactive = no such curve, though single readings can be large or run the other way; the % refers to the polarisation;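 note: polarization taken with two DNA probes labelled with fluorescein and Texas red; potency is the fitted concentration of half-maximal effect; % of control where 0% means no effect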
Target sequence (P11308 whole entry, looked up, the tested form may be a part): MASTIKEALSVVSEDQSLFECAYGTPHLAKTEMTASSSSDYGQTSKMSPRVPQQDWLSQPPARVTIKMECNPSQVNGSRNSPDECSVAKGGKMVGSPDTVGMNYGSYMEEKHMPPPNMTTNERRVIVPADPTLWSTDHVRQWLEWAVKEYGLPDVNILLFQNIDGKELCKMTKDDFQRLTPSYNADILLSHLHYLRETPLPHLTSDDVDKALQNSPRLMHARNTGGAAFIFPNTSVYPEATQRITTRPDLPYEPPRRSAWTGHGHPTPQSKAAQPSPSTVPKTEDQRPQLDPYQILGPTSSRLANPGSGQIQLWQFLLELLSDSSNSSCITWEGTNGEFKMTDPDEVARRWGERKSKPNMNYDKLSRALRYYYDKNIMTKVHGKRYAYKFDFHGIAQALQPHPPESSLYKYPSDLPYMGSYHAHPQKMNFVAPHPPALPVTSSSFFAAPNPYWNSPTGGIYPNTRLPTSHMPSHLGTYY
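His-tagged ERG Ets domain (1 uM in the protein solution; 300mM KCl, 50mM Tris-HCl, 1mM EDTA, 1mM DTT, pH 7.5) received compound, then a probe mix of 5 nM fluorescein-DNA and 100nM Texas-615-DNA. Fluorescence polarization was read for both dyes.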
Nrf2 inh – Nrf2 pathway inhibition. Potency, µM (top dose mostly 46 µM), for inactives: at the top dose activity change, negative = inhibition, actives largely listed as inhibitors. hit rate 2.1% among 360,000. A549 ARE-Fluc reporter, luciferase luminescence, 18-24 h. AID 504444; note: potency is the fitted concentration of half-maximal effect; % is set by controls: 0 for no effect and ±100 for the full control effect; nearly all actives have a fitted effect of over 60% in size
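Two sequential reads on A549 ARE_Fluc cells exposed to compound for 18-24 h: a CellTiter-Fluor fluorescence read for viability, then a luciferase luminescence read for Nrf2/ARE activity.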
A549 viability – kills or reduces viability of A549 cells in Nrf2 counter-screen; A549 ARE-Fluc cells, CellTiter-Fluor viability, 18-24 h; Potency, µM (top dose mostly 46 µM), for the others: at the top dose activity change, negative = cytotoxicity, actives largely listed as inhibitors; hit rate 0.16% among 390,000; AID 504648; note: potency is the fitted concentration of half-maximal effect; % is set by controls: 0 for no effect and ±100 for the full control effect
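A549 ARE-Fluc cells in 5% FBS OPTI-MEM, 5000 cells/well, rested 2 h then exposed to compounds in concentration-response for 18-24 h at 37 °C. Viability by CellTiter-Fluor fluorescence (Ex 405/Em 525) after 30 min; luciferase luminescence (BugLite, 15 min, RT) read afterwards.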
Nrf2 activator – activators of Nrf2 (ARE) signaling | hit rate 0.31% among 410,000 | AREc32 ARE-luciferase reporter (MCF7-derived line), luminescence, 24 h | AID 624171 | Potency, µM (top dose mostly 46.1 µM), for inactives: at the top dose activation, actives largely listed as activators; note: potency is the fitted concentration of half-maximal effect; % of control where 0% means no effect; nearly all actives have a fitted effect of over 65% in size
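ARE-driven firefly luciferase activity in AREc32 cells measured after a 24 hr compound exposure at 37 deg C, using Steady-Glo reagent and a 30 min room-temperature hold.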
LDHA block – inhibitors of human lactate dehydrogenase A | activity change, % (values are at about 110 or 230 µM) | P00338 | hit rate 0.15% among 480,000 | purified LDHA, NADH/diaphorase-resazurin fluorescence; active compounds read low; in the data active = activity change below about -30%; inconclusive = mostly about -25% to -30%;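 note: plate controls were DMSO wells for no effect and wells without enzyme for full effect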
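Remaining NADH was detected by diaphorase (0.133 mg/mL) converting 37 µM resazurin to fluorescent resorufin, read at 0 and 20 minutes. The preceding 5-minute room-temperature reaction used 2 nM LDHA, 0.2 mM sodium pyruvate and 0.06 mM NADH at pH 7.4.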
The depositor's hits bear a star; u = inconclusive; x = not tested or not shown; ! = repeats disagree; [ ] = dose if it differs, or a comment. Rows were chosen to be rich in hits. Some 2.7% of all compounds tested hit in one or more screens of this group. Unless noted, calls come from the whole dose curve; as a rule, active = well fitted curve in the direction sought with a large enough effect; inconclusive = small, poorly fitted or top-dose-only effect, or another doubt; inactive = no such curve, though single readings can be large; an effect the other way counts as inactive or inconclusive.

SMILES	ALOX12 inh	ERG Ets-DNA blk	Nrf2 inh	A549 viability	Nrf2 activator	LDHA block
CC1=C(C(=O)OCc2ccccc2)C(/C=C/c2ccccc2)NC(=S)N1 (stereo not given)	18µM*	-7%	u	0%	0%	1
Cc1noc(-c2ccc(OCc3ccc(F)cc3)cc2O)c1-c1ccc(Br)cc1	u	x	x	x	x	-7
O=C(NCC(c1ccco1)N1CCOCC1)c1cc(=O)c2cc(Br)ccc2o1 (stereo not given)	23%	x	x	x	x	-31*
CC(=O)c1c(C)[nH]c(C(=O)OCC(=O)Nc2ccc3c(c2)OCCO3)c1C	u	23%[15.4 µM]	16µM*	-1%	2%	1
Fc1cccc(C2NN=C(c3ccccc3)S2)c1 (stereo not given)	-12%	9%	u	10%	3.5µM*	4
COc1ccc(C(=O)N2CCC3(CC2)NC(=O)N(Cc2ccc(F)cc2)C3=O)cc1F	-11%	x	x	x	x	x
O=c1c(N2CCN(Cc3ccccc3)CC2)csc2ccc(Cl)cc12	u	x	x	x	x	-10
COc1ccc(N2CCN(c3c4c(nc5nncn35)CCC4)CC2)cc1	-20%	3%	21µM*	2%	0%	-7
Cc1cccc(NC(=O)c2c(NC(=O)C(F)(F)F)sc3c2CCCCC3)c1	u	-3%	2.6µM*	u	-3%	-5
CC1CC(Sc2ccc(C(F)(F)F)cn2)C(=O)O1 (stereo not given)	-25%	x	x	x	x	5
N/C(=N\OC(=O)/C=C/c1ccccc1)c1ccccc1	4%	x	u	-8%	11µM*	2
C=CCNC(=O)c1cc(-c2ccc(OC)cc2)nc2ccc(C(C)C)cc12	u	x	x	x	x	7
Cc1ccc(C)c(CN2CCC(CNC(=O)Nc3cn(CC(C)C)c(=O)c4ccccc34)CC2)c1	u	x	x	x	x	21
Cc1nn(-c2ccccc2)c2nc(N)c(C#N)c(-c3ccc(O)c(O)c3)c12	32µM*	-10%	16%	-10%	1%	4
CCOc1cc(/C=N/NC(N)=S)cc(Br)c1OCc1ccccc1C	x	9%	u	-17%	5%	-6
O=C(Nc1ccccc1C(=O)O)c1cccc(S(=O)(=O)Nc2ccc(Br)cc2)c1	16µM*	6%	-7%	0%	0%	-12
Cn1c(-c2ccc(-c3ccccc3)cc2)c[nH]c1=S	40µM*	7%	u	-17%	15%	-10
Cc1ccc(C(=O)NNC(=O)C2CCCCC2)cc1Cl	-5%	x	x	x	x	3
CC1(CNc2ccccc2)COc2ccc(C(=O)NCCc3ccccc3)cc2N1 (stereo not given)	4%[176 µM]	x	x	x	x	x
CCCOc1ccc(C(=O)NNC(=S)NC(=O)c2ccccc2)cc1	35µM*	-11%	u	-16%	16%	-10
CN(Cc1ccco1)c1ncnc2ccc(-c3ccccc3Cl)cc12	28µM*!	x	u	-4%	14%	-5
Cc1ccccc1-c1nc(NCc2cccnc2)c2ccccc2n1	28µM*	x	x	x	x	x
O=C(CNC(=S)NC(=O)c1ccccc1Br)c1ccccc1	7%	-11%	u	8%	2.2µM*	-6
CCn1c(C)[n+](CC)c2ccc(S(=O)(=O)NC)cc21	-14%	1%	4%	-20%	0%	-10
CC(C)Oc1ccc(CNC(=O)c2cccc(NC(=O)N3CCSc4ncccc43)c2)cc1	-15%	1%	23µM*	4%	3%	-5
SMILES	ALOX12 inh	ERG Ets-DNA blk	Nrf2 inh	A549 viability	Nrf2 activator	LDHA block
CCOC(=O)c1sc(NC(=O)c2ccc(S(=O)(=O)N3CCOCC3)cc2)nc1-c1ccccc1	1%	1%	21µM*	-6%	1%	-7
Cc1ccc2[nH]c(C(=O)NC(C)c3ccccc3)cc2c1 (stereo not given)	-5%	x	x	x	x	0
Cn1nc([N+](=O)[O-])c(C(C#N)c2ccccn2)c(Cl)c1=O (stereo not given)	-10%	u	12µM*	u	u	-2
Cc1ccccc1NC(=S)N/N=C1\CC(C)(C)Oc2ccc(O)cc21	40µM*	-2%	0%	9%	4%	-8
Brc1cccc(-c2nc(-c3ccncc3)no2)c1	0%	-11%	x	9%	11µM*	-6
Fc1ccccc1-c1ccc(-c2nn3c(-c4ccco4)nnc3s2)o1	8.9µM*	x	x	x	x	-4
CC(Oc1ccccc1)C(=O)Nc1ccc(C(N)=O)cc1 (stereo not given)	-3%	9%	x	10%	0%	2
COc1ccc(S(=O)(=O)N2CCN(CCc3ccccc3)CC2)c(OC)c1	u	-1%	16µM*	-8%	-1%	0
O=C1C(Cl)=C(N2CCCCCC2)C(=O)N1c1ccccc1Cl	u	0%	4%	-9%	3%	-1
COc1ccccc1CN1CCN(C(=O)c2ccco2)CC1	u	4%	-4%	2%	-1%	-17
CSc1cccc(NC(=O)/C=C/c2ccc(Cl)cc2Cl)c1	u	x	x	x	x	9
O=C(Nc1cccc(NC(=O)c2cncc(Br)c2)c1)c1cncc(Br)c1	0%	11%	8.2µM*	2%	0%	3
Cc1ccc2c(CC(=O)Nc3ccc(S(=O)(=O)N4CCC(C)CC4)cc3)coc2c1	0%	1%	u	-22%	0%	1
COc1ccc(/C=C2\S/C(=N/S(=O)(=O)c3cccs3)NC2=O)cc1	40µM*	-1%	u	-13%	0%	-15
Cc1ccc(NS(=O)(=O)c2ccc(NN)c([N+](=O)[O-])c2)c(C)c1	u	x	x	x	x	-1
COc1cc(/C=C/c2nc3c(ccc4ccccc43)s2)cc(OC)c1OC	u	x	x	x	x	10
Clc1nc2sccn2c1/C=N/n1cnc2ccccc21	-3%[57.4 µM]	x	u	3%	3.2µM*	-5
COc1cccc(NC(=O)c2ncoc2-c2ccc(OC)c(OC)c2)c1	4%	x	x	x	x	-6
O=C(Nc1ccc(Cl)c(Cl)c1)N1N=CCC1c1ccccc1 (stereo not given)	-6%	-5%	16µM*	u	4%	-7
COc1cc(OC)c(NC(=S)Nc2cc(Cl)cc(Cl)c2)cc1Cl	u	3%	21µM*	0%	2%	-7

High-throughput results: PubChem, National Center for Advancing Translational Sciences (NCATS)
